Laboratory results reported in PubChem BioAssay (NCATS).
Inconclusive results are not listed. A call without a number means that no potency is given here. Unmarked numbers belong to inactive results. Activity calls are given as the source filed them. Calls follow the shape of the dose curve; as a rule, active = well fitted inhibition curve with a large enough effect; inconclusive = small, poorly fitted or top-dose-only effect; inactive = no such curve, though single readings can be large or run the other way.

Each compound was assayed against Protein phosphatase 1D (Homo sapiens) (UniProt O15297) (assay: RapidFire Mass Spectrometry qHTS Assay for Modulators of WT P53-Induced Phosphatase 1 (WIP1) (AID 1347424)). Conditions: WIP1 dephosphorylation of phosphopeptide, RapidFire MS; series mostly up to 63 µM.
Method in brief: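 RapidFire mass spectrometry measured dephosphorylated peptide after 5 min room-temperature reaction of 2 uM VEPPL-pS-QETFS with 10 nM WIP1 (50 mM Tris-HCl pH 7.5, 30 mM MgCl2, 0.1 mM EGTA, BSA), following 1 hr compound preincubation; 1 uM isotope-labelled product standard.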

Protein phosphatase 1D (Homo sapiens), sequence (O15297 whole entry, looked up): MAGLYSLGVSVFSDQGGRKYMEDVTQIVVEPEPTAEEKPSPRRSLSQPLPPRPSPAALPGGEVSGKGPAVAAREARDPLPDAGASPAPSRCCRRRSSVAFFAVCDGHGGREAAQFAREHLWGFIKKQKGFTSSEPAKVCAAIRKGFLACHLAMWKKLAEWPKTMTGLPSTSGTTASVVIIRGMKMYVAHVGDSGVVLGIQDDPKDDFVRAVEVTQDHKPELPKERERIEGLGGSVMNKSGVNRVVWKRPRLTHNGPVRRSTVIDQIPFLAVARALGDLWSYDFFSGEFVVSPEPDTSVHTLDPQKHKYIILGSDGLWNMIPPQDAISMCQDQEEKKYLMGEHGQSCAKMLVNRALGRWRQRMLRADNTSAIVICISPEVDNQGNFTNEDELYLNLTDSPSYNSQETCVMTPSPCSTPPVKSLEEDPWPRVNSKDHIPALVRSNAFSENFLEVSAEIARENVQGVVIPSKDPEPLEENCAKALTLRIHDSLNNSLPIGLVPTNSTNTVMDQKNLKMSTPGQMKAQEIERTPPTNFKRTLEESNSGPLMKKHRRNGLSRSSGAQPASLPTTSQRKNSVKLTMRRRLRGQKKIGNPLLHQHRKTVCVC

Compound	Potency	activity change, negative = inhibition
COc1cc(C(=S)N2CCOCC2)ccc1O	inactive	–
O=C(Oc1cccc2cccnc12)c1ccccc1	inactive	–
COc1cc(O)c(C(=O)c2ccccc2)cc1S(=O)(=O)O	inactive	–
O=[N+]([O-])c1ccc(/C=N\O)o1	inactive	–
O=C(O)CCNC(=O)c1ccccc1	inactive	–
Cn1c(=O)c2[nH]c(Br)nc2n(C)c1=O	inactive	–
NC1CCN(c2nc3c(cc2F)c(=O)c(C(=O)O)cn3-c2ccc(F)cc2F)C1 (stereo unspecified)	inactive	–
COc1ccc(C(=O)c2ccccc2)c(O)c1	inactive	–
O=C(Nc1ccccc1)OCC(CN1CCCCC1)OC(=O)Nc1ccccc1 (stereo unspecified)	inactive	–
Nc1nc(Cl)nc2c1ncn2[C@@H]1O[C@H](CO)[C@@H](O)[C@@H]1F	inactive	–
CC[N+](C)(CC)CCOC(=O)C(O)(c1ccccc1)C1CCCCC1 (stereo unspecified)	inactive	–
CN(Cc1ccc(C(C)(C)C)cc1)Cc1cccc2ccccc12	inactive	–
CC(=O)N[C@@H](CCC(=O)O)C(=O)O	inactive	–
CC(=O)NO	inactive	–
CN1CCN(C2=Nc3ccccc3Sc3ccc(Cl)cc32)CC1	inactive	–
CCN1CCN(C(=O)N[C@@H](C(=O)N[C@@H]2C(=O)N3C(C(=O)O)=C(CSc4nnnn4C)CS[C@H]23)c2ccc(O)cc2)C(=O)C1=O	inactive	–
COc1cc(C(=O)N2CCCCCCC2)cc(OC)c1OC	inactive	–
C#C[C@]1(O)CC[C@H]2[C@@H]3CCC4=CC(=O)CC[C@@H]4[C@H]3CC[C@@]21CC	inactive	–

Compound	Potency	activity change, negative = inhibition
COc1ccc(/C=N/NC(=O)c2ccncc2)cc1OC	inactive	–
Nc1nc(N)c(-c2ccccc2)s1	inactive	–
O=C1C(O)=C(O)C(=O)C(O)=C1O	inactive	–
Cc1cccc(C)c1NC(=O)CN1CCCC1	inactive	–
c1ccc(CC2=NCCN2)cc1	inactive	–
Cc1ncc(CO)c(C=O)c1O	inactive	–
CCCN(CCC)S(=O)(=O)c1ccc(C(=O)O)cc1	inactive	–
CCCCN1C[C@H](O)[C@@H](O)[C@H](O)[C@H]1CO	inactive	–
CCOc1ccccc1C(N)=O	inactive	–
O=C1OC(CN2CCOCC2)CN1/N=C/c1ccc([N+](=O)[O-])o1 (stereo unspecified)	inactive	–
OC[C@H]1O[C@@H](Oc2ccc(O)cc2)[C@H](O)[C@@H](O)[C@@H]1O	inactive	–
c1ccc(-c2nc[nH]c2-c2ccccc2)cc1	inactive	–
Cc1c(-c2ccccc2)oc2c(C(=O)OCCN3CCCCC3)cccc2c1=O	inactive	–
O=C(Nc1ccc([N+](=O)[O-])cc1)Nc1ccc([N+](=O)[O-])cc1	inactive	–
CCOCCn1c(N2CCCN(C)CC2)nc2ccccc21	inactive	–
N=C(N)N1CCc2ccccc2C1	–	-1.79% [at 6.17 µM]
Cc1cc(-c2ccccc2)nnc1NCCN1CCOCC1	inactive	–
CC(=O)Nc1ccc(CC(=O)O)cc1	inactive	–
